Laboratory results: the supplement of paper PMC10849652
Targets with a hit are over-represented here; the source holds about 8,800 in all. About 0.5% of all pairs of compound and target were hits.

Legend:
Test in all cases: log2 fold change, soluble protein after heating vs DMSO (PISA); higher = thermal stabilisation; K562 lysate, 10 uM; active = over 0.2 and 3.5 SD of the protein, either way, in both replicates (recomputed)
[1] = compound: C1=CC=C(C=C1)[C@H](COC2=CC3=C(C=C2)NC(=O)N3)NC(=O)C4=CC=CN(C4=O)CC5=CC(=C(C=C5)F)F
Outline: (§1)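 Thermal stability, expressed as log-two fold change relative to solvent controls, is given from duplicates. Crude K562 extract in PBS pH 7.4 with 1 mM MgCl2, at 1 mg/mL protein, was treated with 10 μM compound for 30 min and heated in aliquots for 3 min across 48°C-58°C. After pooling, adjustment to 0.5% NP-40 at 4°C and centrifugation at 21,000xg for 90 min, supernatant protein was measured by TMTpro 16plex LC-MS/MS with channel sums equalised.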

[2] = compound: CC1=C(SC2=C1C(=N[C@H](C3=NN=C(N32)C)CC(=O)N)C4=CC=C(C=C4)Cl)C
Outline: as §1

[3] = compound: CC1=C2C(=CC=C1)N=C(N(C2=O)C3=CC=CC=C3C)CN4C=NC5=C(N=CN=C54)N
Outline: as §1

[4] = compound: Cc1sc2c(c1C)C(c1ccc(Cl)cc1)=N[C@@H](CC(=O)OC(C)(C)C)c1nnc(C)n1-2
Outline: as §1

[5] = compound: c1ccc([C@@H]2C[C@H]2NC2CCNCC2)cc1
Outline: as §1

UniProt Q6NXT6, sequence (Q6NXT6 whole entry, looked up): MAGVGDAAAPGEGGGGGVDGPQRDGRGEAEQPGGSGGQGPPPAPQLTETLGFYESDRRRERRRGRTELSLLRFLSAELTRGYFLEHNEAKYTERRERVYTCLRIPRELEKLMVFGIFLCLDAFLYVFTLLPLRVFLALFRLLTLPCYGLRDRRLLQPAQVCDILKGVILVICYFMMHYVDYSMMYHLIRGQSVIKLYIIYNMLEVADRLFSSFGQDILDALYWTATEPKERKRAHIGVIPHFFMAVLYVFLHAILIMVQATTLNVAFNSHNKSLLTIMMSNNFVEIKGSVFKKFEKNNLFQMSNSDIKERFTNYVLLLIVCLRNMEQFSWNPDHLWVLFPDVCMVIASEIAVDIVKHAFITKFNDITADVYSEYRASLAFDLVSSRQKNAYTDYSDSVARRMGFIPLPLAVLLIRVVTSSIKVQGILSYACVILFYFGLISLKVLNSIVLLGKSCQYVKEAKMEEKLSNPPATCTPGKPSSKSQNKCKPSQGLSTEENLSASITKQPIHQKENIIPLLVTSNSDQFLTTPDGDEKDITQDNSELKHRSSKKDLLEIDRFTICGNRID
UniProt P52630, sequence (P52630 whole entry, looked up): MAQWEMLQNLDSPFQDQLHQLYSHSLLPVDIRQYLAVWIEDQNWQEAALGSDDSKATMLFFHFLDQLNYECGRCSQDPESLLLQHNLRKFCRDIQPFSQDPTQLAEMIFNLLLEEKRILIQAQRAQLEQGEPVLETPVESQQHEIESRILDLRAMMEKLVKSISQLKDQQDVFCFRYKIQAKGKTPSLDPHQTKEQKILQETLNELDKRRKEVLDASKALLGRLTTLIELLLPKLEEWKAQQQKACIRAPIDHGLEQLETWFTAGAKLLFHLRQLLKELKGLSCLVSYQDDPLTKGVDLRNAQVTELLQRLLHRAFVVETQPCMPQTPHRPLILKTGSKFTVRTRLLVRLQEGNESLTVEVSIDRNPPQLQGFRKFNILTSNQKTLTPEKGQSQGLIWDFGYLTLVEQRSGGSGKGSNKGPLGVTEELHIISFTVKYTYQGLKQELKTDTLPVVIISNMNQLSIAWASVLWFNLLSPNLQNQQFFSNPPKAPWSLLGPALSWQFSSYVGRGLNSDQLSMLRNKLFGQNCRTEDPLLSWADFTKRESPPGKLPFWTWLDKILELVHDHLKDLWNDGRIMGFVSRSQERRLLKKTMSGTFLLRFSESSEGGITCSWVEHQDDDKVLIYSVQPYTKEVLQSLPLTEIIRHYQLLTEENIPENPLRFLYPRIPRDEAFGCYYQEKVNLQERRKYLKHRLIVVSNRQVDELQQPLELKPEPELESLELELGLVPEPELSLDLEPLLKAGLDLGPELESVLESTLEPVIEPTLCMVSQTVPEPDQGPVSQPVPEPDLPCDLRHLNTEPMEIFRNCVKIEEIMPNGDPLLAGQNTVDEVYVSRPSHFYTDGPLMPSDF
UniProt Q96DI7, sequence (Q96DI7 whole entry, looked up): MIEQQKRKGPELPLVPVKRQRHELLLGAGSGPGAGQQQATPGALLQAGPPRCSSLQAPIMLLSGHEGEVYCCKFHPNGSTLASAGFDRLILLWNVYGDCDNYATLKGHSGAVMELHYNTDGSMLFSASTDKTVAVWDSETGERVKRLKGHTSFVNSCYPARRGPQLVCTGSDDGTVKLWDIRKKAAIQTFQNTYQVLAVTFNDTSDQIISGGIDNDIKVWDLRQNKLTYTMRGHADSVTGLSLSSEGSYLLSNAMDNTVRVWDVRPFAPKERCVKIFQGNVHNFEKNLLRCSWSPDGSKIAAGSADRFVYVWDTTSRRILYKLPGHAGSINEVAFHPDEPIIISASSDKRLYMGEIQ
UniProt Q8N1F8, sequence (Q8N1F8 whole entry, looked up): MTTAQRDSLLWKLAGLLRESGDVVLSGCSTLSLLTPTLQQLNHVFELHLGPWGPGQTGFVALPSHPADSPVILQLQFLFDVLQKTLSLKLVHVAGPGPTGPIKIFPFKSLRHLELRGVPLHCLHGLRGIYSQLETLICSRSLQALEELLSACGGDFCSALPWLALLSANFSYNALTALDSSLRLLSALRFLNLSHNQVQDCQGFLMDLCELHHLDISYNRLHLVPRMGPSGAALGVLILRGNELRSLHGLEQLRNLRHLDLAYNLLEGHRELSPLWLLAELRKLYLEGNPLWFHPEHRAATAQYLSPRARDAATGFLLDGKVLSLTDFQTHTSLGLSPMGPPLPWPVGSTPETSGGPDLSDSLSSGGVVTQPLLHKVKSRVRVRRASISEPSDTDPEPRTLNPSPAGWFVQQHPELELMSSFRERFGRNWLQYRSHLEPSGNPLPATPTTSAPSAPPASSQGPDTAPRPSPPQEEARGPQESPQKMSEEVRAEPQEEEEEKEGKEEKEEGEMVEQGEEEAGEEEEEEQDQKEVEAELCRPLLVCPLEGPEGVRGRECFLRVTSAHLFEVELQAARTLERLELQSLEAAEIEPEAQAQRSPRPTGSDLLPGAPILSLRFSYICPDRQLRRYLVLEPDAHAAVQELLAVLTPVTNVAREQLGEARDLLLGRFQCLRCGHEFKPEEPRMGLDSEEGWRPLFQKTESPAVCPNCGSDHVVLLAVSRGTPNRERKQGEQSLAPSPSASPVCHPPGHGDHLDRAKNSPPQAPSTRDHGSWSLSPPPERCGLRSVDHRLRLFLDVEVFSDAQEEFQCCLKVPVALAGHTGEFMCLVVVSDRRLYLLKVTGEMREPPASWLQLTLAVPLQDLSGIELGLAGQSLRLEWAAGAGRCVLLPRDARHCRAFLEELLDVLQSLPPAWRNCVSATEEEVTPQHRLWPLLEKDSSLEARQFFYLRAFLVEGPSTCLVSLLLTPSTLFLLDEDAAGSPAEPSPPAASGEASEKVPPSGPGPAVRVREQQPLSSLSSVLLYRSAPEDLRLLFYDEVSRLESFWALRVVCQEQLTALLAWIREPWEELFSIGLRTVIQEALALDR
UniProt Q8WUM9, sequence (Q8WUM9 whole entry, looked up): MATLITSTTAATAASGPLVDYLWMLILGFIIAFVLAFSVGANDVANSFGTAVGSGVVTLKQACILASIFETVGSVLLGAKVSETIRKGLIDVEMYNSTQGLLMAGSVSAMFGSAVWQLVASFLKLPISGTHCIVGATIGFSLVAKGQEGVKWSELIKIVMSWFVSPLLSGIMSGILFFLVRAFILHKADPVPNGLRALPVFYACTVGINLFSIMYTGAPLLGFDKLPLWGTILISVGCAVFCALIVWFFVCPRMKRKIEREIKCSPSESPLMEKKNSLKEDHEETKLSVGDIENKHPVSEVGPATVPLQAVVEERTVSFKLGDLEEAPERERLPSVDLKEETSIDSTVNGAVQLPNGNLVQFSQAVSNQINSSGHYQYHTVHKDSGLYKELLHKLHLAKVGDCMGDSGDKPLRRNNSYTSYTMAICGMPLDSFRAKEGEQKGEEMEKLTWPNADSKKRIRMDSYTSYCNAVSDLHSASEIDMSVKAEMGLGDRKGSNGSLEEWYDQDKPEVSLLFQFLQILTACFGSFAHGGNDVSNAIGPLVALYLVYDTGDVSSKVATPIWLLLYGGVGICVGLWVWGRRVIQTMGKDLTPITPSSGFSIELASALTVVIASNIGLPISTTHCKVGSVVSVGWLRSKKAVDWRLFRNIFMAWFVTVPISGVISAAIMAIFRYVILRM
UniProt O60504, sequence (O60504 whole entry, looked up): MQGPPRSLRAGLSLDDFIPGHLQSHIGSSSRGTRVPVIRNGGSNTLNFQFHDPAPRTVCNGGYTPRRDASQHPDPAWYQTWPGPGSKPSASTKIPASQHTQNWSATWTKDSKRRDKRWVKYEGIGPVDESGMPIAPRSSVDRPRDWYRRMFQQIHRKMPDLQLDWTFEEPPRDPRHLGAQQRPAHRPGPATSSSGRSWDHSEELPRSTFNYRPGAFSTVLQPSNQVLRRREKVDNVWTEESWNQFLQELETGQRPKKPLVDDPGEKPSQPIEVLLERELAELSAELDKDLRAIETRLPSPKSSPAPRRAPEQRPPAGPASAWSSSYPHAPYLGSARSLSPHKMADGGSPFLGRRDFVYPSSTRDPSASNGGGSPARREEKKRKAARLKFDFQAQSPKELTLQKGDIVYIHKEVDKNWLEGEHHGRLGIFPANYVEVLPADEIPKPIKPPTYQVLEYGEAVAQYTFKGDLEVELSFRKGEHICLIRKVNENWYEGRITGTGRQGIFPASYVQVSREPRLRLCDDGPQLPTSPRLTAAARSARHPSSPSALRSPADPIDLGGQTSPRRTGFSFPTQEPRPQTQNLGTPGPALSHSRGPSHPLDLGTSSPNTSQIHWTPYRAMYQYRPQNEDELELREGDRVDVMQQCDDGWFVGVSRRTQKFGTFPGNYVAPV
UniProt Q8NEM2, sequence (Q8NEM2 whole entry, looked up): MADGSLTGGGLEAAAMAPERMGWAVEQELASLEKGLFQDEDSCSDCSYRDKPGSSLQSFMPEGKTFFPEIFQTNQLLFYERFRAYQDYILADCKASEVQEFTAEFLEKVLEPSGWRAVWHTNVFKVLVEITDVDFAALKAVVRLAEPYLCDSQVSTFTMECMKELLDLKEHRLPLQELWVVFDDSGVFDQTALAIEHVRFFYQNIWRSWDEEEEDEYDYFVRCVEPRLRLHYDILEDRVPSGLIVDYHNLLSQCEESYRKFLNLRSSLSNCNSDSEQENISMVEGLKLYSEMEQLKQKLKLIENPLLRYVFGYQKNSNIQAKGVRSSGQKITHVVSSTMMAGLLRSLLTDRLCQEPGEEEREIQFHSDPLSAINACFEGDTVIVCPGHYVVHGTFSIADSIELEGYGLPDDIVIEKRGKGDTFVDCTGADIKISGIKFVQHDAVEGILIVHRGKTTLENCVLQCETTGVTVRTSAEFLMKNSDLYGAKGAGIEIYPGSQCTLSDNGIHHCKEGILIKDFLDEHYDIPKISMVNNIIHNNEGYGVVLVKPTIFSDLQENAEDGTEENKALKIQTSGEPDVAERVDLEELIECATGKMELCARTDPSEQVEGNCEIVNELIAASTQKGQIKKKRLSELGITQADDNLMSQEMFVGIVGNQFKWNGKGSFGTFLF
UniProt Q9UJC5, sequence (Q9UJC5 whole entry, looked up): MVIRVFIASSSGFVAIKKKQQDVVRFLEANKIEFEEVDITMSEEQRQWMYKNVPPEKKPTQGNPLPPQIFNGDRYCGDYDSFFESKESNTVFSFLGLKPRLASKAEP

| Target | log2 fold change [1] | log2 fold change [2] | log2 fold change [3] | log2 fold change [4] | log2 fold change [5] |
| --- | --- | --- | --- | --- | --- |
| SMN1 (UniProt Q16637) | 0.083 (inactive) | -0.054 (inactive) | 0.054 (inactive) | -0.012 (inactive) | 0.024 (inactive) |
| SSB (UniProt P05455) | -0.004 (inactive) | 0.015 (inactive) | -0.009 (inactive) | 0.012 (inactive) | 0.068 (inactive) |
| SPAG1 (UniProt Q07617) | -0.046 (inactive) | -0.327 (inactive) | 0.081 (inactive) | – | – |
| STMN3 (UniProt Q9NZ72) | 0.046 (inactive) | -0.053 (inactive) | 0.065 (inactive) | -0.061 (inactive) | – |
| SLC7A5 (UniProt Q01650) | 0.019 (inactive) | -0.027 (inactive) | 0.003 (inactive) | -0.061 (inactive) | -0.231 (inactive) |
| SKA1 (UniProt Q96BD8) | -0.03 (inactive) | 0.005 (inactive) | 0.025 (inactive) | -0.018 (inactive) | 0.018 (inactive) |
| TAF9 (UniProt Q16594) | 0.04 (inactive) | -0.004 (inactive) | 0.05 (inactive) | 0.019 (inactive) | 0.021 (inactive) |
| SLC30A9 (UniProt Q6PML9) | -0.013 (inactive) | -0.045 (inactive) | 0.003 (inactive) | -0.013 (inactive) | -0.105 (inactive) |
| SYF2 (UniProt O95926) | 0.021 (inactive) | -0.102 (inactive) | 0.001 (inactive) | 0.015 (inactive) | -0.024 (inactive) |
| SMYD3 (UniProt Q9H7B4) | 0.028 (inactive) | 0.05 (inactive) | 0.035 (inactive) | -0.001 (inactive) | – |
| SORBS3 (UniProt O60504) | 0.047 (inactive) | 0.081 (inactive) | -0.049 (inactive) | 0.028 (inactive) | 0.022 (inactive) |
| SMC1B isoform 3 (UniProt Q8NDV3) | 0.009 (inactive) | 0.076 (inactive) | 0.12 (inactive) | -0.063 (inactive) | – |
| SLC25A44 (UniProt Q96H78) | 0.042 (inactive) | -0.044 (inactive) | -0.014 (inactive) | -0.004 (inactive) | -0.17 (inactive) |
| SMC4 (UniProt C9JJ64) | -0.189 (inactive) | 0.179 (inactive) | – | – | – |
| SHCBP1 (UniProt Q8NEM2) | 0.056 (inactive) | 0.012 (inactive) | -0.032 (inactive) | -0.022 (inactive) | -0.039 (inactive) |
| SNCA (UniProt P37840) | 0.211 (inactive) | 0 (inactive) | -0.009 (inactive) | 0.211 (inactive) | -0.077 (inactive) |
| TAPT1 (UniProt Q6NXT6) | -0.004 (inactive) | -0.023 (inactive) | 0.092 (inactive) | -0.07 (inactive) | -0.128 (inactive) |
| SMAD9 (UniProt O15198) | 0.102 (inactive) | -0.074 (inactive) | 0.058 (inactive) | -0.099 (inactive) | 0.042 (inactive) |
| SYNE2 isoform 2 (UniProt Q8WXH0) | -0.037 (inactive) | 0.044 (inactive) | 0.02 (inactive) | -0.065 (inactive) | -0.416 (inactive) |
| SVIP (UniProt Q8NHG7) | 0.02 (inactive) | -0.048 (inactive) | -0.052 (inactive) | -0.069 (inactive) | -0.028 (inactive) |
| SNW1 (UniProt Q13573) | 0.018 (inactive) | -0.002 (inactive) | -0.009 (inactive) | 0.022 (inactive) | 0.048 (inactive) |
| SPAG5 (UniProt Q96R06) | 0.006 (inactive) | 0.004 (inactive) | 0.021 (inactive) | 0.013 (inactive) | 0.026 (inactive) |
| SLC11A2 isoform 3 (UniProt P49281) | -0.081 (inactive) | -0.017 (inactive) | 0.016 (inactive) | -0.01 (inactive) | 0.003 (inactive) |
| SRPK1 (UniProt Q96SB4) | -0.002 (inactive) | -0.023 (inactive) | 0.004 (inactive) | -0.015 (inactive) | -0.025 (inactive) |
| SLC25A25 isoform 3 (UniProt Q6KCM7) | 0.064 (inactive) | -0.027 (inactive) | 0.013 (inactive) | 0.034 (inactive) | 0.023 (inactive) |
| TAOK2 (UniProt Q9UL54) | -0.033 (inactive) | 0.118 (inactive) | -0.001 (inactive) | 0.242 (inactive) | -0.105 (inactive) |
| SH3GL3 isoform 3 (UniProt Q99963) | 0.024 (inactive) | 0.033 (inactive) | 0.133 (inactive) | -0.169 (inactive) | -0.416 (inactive) |

| Target | log2 fold change [1] | log2 fold change [2] | log2 fold change [3] | log2 fold change [4] | log2 fold change [5] |
| --- | --- | --- | --- | --- | --- |
| STAT2 (UniProt P52630) | -0.033 (inactive) | 0.005 (inactive) | 0.043 (inactive) | 0.033 (inactive) | 0.017 (inactive) |
| SMTN isoform 6 (UniProt P53814) | 0.053 (inactive) | -0.011 (inactive) | -0.01 (inactive) | 0.01 (inactive) | 0.081 (inactive) |
| SNRPD3 (UniProt P62318) | -0.02 (inactive) | -0.011 (inactive) | 0.022 (inactive) | -0.027 (inactive) | -0.118 (inactive) |
| SNRPD2 (UniProt P62316) | 0.039 (inactive) | -0.021 (inactive) | 0.028 (inactive) | -0.009 (inactive) | -0.068 (inactive) |
| SNAP23 (UniProt O00161) | 0.059 (inactive) | -0.038 (inactive) | -0.005 (inactive) | 0.007 (inactive) | 0.066 (inactive) |
| STK11IP (UniProt Q8N1F8) | 0.002 (inactive) | 0.072 (inactive) | 0.019 (inactive) | 0.019 (inactive) | 0.015 (inactive) |
| SNRNP40 (UniProt Q96DI7) | 0.023 (inactive) | -0.03 (inactive) | 0.012 (inactive) | 0 (inactive) | -0.002 (inactive) |
| SLC29A2 (UniProt Q14542) | 0.106 (inactive) | 0.001 (inactive) | 0.044 (inactive) | -0.116 (inactive) | -0.233 (inactive) |
| SUZ12 (UniProt Q15022) | -0.011 (inactive) | 0.042 (inactive) | -0.008 (inactive) | -0.047 (inactive) | -0.039 (inactive) |
| STAU1 (UniProt O95793) | -0.023 (inactive) | -0.021 (inactive) | 0.012 (inactive) | 0.059 (inactive) | 0.09 (inactive) |
| SLC25A17 (UniProt O43808) | -0.014 (inactive) | 0.007 (inactive) | -0.024 (inactive) | -0.096 (inactive) | -0.163 (inactive) |
| SMG5 (UniProt Q9UPR3) | -0.078 (inactive) | 0.041 (inactive) | 0.026 (inactive) | -0.047 (inactive) | -0.024 (inactive) |
| SLC20A1 (UniProt Q8WUM9) | 0.071 (inactive) | -0.048 (inactive) | 0.007 (inactive) | -0.046 (inactive) | 0.024 (inactive) |
| SH3BGRL2 (UniProt Q9UJC5) | 0.048 (inactive) | 0.085 (inactive) | -0.027 (inactive) | -0.001 (inactive) | 0.083 (inactive) |
| TAF6L (UniProt Q9Y6J9) | 0.011 (inactive) | -0.027 (inactive) | -0.094 (inactive) | -0.02 (inactive) | 0.061 (inactive) |
| SNRPF (UniProt P62306) | 0.04 (inactive) | -0.084 (inactive) | -0.12 (inactive) | -0.103 (inactive) | -0.206 (inactive) |
| SMG6 (UniProt Q86US8) | 0.097 (inactive) | -0.041 (inactive) | -0.043 (inactive) | 0.076 (inactive) | 0.073 (inactive) |
| SPATS2 (UniProt Q86XZ4) | 0.042 (inactive) | -0.035 (inactive) | 0.061 (inactive) | -0.014 (inactive) | -0.07 (inactive) |
| SSB (UniProt E7ERC4) | -0.137 (inactive) | 0.12 (inactive) | 0.186 (inactive) | -0.105 (inactive) | 0.444 (inactive) |
| SMC2 (UniProt O95347) | -0.007 (inactive) | 0.018 (inactive) | 0.016 (inactive) | 0.003 (inactive) | 0.069 (inactive) |
| STK4 (UniProt Q13043) | -0.031 (inactive) | -0.098 (inactive) | -0.05 (inactive) | -0.029 (inactive) | -0.124 (inactive) |
| SLC27A4 (UniProt Q6P1M0) | 0.106 (inactive) | -0.006 (inactive) | 0.054 (inactive) | -0.002 (inactive) | 0.121 (inactive) |
| SYPL1 (UniProt Q16563) | -0.075 (inactive) | 0.003 (inactive) | -0.01 (inactive) | -0.041 (inactive) | -0.123 (inactive) |
| SP1 (UniProt P08047) | 0.007 (inactive) | 0.042 (inactive) | 0.001 (inactive) | 0.038 (inactive) | 0 (inactive) |
| SPHK1 isoform 2 (UniProt Q9NYA1) | -0.014 (inactive) | -0.034 (inactive) | -0.038 (inactive) | -0.003 (inactive) | 0.092 (inactive) |
| SOAT1 (UniProt P35610) | 0.041 (inactive) | -0.002 (inactive) | -0.008 (inactive) | 0.282 (active) | -0.06 (inactive) |
| SMC6 (UniProt Q96SB8) | -0.049 (inactive) | 0.006 (inactive) | 0.014 (inactive) | -0.036 (inactive) | -0.047 (inactive) |
